Screen size: about 96,000 compounds; about 19,000 (20%) were called active. A selection follows. A number with no mark means an inactive call.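 How the source made its calls: active means blocking of liver enzyme CYP2C9 beyond about 50% at 5 µM (limit read from the data); inactive means the rest.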
The compounds below were run against Cytochrome P450 2C9 (Homo sapiens) (UniProt P11712) (assay: blockers of cytochrome P450 2C9 activity – biochemical, luminescence, ADME assay, primary screen (AID 777)). Conditions: CYP2C9 Supersomes, luciferin-H conversion, at 5 µM, stronger effect = higher value.
Chain of Cytochrome P450 2C9 (Homo sapiens) (P11712 whole entry, looked up): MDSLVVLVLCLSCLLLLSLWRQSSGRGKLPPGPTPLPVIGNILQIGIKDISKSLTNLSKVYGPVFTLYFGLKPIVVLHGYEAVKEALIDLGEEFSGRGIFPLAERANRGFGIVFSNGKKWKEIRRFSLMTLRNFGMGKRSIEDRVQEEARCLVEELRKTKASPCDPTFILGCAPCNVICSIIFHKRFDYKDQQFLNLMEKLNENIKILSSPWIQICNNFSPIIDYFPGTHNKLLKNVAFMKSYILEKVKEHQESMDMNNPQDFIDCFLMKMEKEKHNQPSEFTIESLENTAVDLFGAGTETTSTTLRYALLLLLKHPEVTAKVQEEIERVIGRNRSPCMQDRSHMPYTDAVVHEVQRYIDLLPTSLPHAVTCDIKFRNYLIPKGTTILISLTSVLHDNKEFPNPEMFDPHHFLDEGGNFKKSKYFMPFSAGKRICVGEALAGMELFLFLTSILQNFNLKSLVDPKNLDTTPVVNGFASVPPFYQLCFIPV

SMILES | inhibition
CC(=O)N1CCCc2cc(S(=O)(=O)CCC(=O)N3CCN(c4ccccc4)CC3)ccc21 | -45.2%
CN(C)/C=C1/C(=O)Nc2ccccc21 | -12.8%
c1csc(-c2nc(-c3ccncc3)no2)c1 | 11.1%
CCCCN1C(=O)CC(N2CCOCC2)C1=O (stereo not drawn) | 1.5%
CCc1ccccc1N(CC(=O)N1CCN(c2ccccc2F)CC1)S(C)(=O)=O | 2.9%
CCOC(=O)c1nc(C)n(-c2ccc(Cl)cc2Cl)n1 | -0.6%
O=C(O)C1CCN(S(=O)(=O)N2CCOCC2)CC1 | 3.6%
CCc1ccccc1NC(=O)CN(C)S(=O)(=O)c1ccc2c(c1)c(=O)n(C)c(=O)n2C | -17.2%
CCOc1ccccc1C1CC(c2ccccc2)Nc2nc(N)nn21 (stereo not drawn) | 12.8%
CCOC(=O)CSc1nnc(CNC(=O)c2cccs2)n1-c1ccccc1 | -10.4%
Cc1cc(C)c(C)c(S(=O)(=O)Nc2ccc(O)cc2)c1C | -16.6%
Cc1onc(-c2c(Cl)cccc2Cl)c1C(=O)c1c[nH]c(C(=O)NC2CC2)c1 | 7.6%
CCc1c(C)sc(NC(=O)c2ccc(Br)o2)c1C(=O)OC | -40.5%
COC(=O)CNC(=O)c1ccc2c(c1)S(=O)(=O)c1ccccc1C2=O | -14.1%
Cc1cnc(NC(=O)C2CCCC2)s1 | 10.7%
CC1=C(C)CC(C(=O)NNC(=O)c2ccccc2O)C(C(=O)O)C1 (stereo not drawn) | 21.8%
CC1CCCN(c2ccc(C(=O)NCCc3ccccc3)cn2)C1 (stereo not drawn) | 80.7% (active)
COc1ccc(NC(=O)Nc2ccc3nc(C)c(C)nc3c2)cc1 | 18.7%
Cc1cc(C)n2nc(C(=O)Oc3ccc4c(c3)OCO4)nc2n1 | -31.5%
C/C(=N\NC(=O)Cc1ccc(Cl)cc1)c1ccccn1 | 32.4%
Cc1ccc(SCC(=O)Nc2ncc(C)s2)cc1 | 35.5%
Cc1cc(C)cc(N(CC(=O)N2CC=C(c3ccccc3)CC2)S(=O)(=O)c2c(C)noc2C)c1 | 90.8% (active)
CCCCOc1ccc(C(=O)NCc2ccncc2)cc1 | 58.4% (active)
COc1ccc(C(C)=O)cc1COC(=O)Cn1cnc2ccccc2c1=O | 41.4%
O=C(CN(Cc1ccccc1)C(=O)c1ccc2c(c1)OCCO2)NCc1ccc2c(c1)OCO2 | 50.2% (active)

SMILES | inhibition
c1ccc(C2CCC(N3CCC(N4CCCCC4)CC3)CC2)cc1 (stereo not drawn) | 11%
CC(C)CCNC(=O)Cn1c(=O)oc2cc(S(=O)(=O)N3CC(C)CC(C)C3)ccc21 (stereo not drawn) | 51.3% (active)
COc1ccccc1-c1nnc(SCC(=O)Nc2ccccc2)o1 | -62.2%
O=C(/C=C/c1ccc(Cl)cc1Cl)c1cccnc1 | 14.7%
COc1ccc(S(=O)(=O)N2CCN(c3ncnc4c(-c5ccccc5)nsc34)CC2)cc1 | 51.9% (active)
c1ccc(-c2cn3c(n2)CCc2ccc4cccnc4c2-3)cc1 | 20.7%
CC/C(=N/Nc1ccccc1)c1cnnc(SC)n1 | 59% (active)
O=C(Nc1ccccc1)c1ccc2nsnc2c1 | 7.6%
COC(=O)Nc1ncc(CN2C(=O)c3ccccc3C2=O)s1 | -12%
CCN(CC)C(=O)CSc1nnc(-c2ccc(S(=O)(=O)NCc3ccccc3Cl)cc2)o1 | 25.8%
Cc1ccc(-c2ccnc3nc(Sc4ncc(C(F)(F)F)cc4Cl)nn23)cc1 | 9.8%
Cc1cc(C)c(C#N)c(SCc2ccccc2C(=O)O)n1 | 9.5%
N#Cc1c(C(F)(F)F)cc(-c2ccccc2)nc1SCC(=O)N1CCOCC1 | -15.6%
CC(=O)Nc1ccc(S(=O)(=O)Nc2cccc(NC(=O)C(C)(C)C)c2)cc1 | 59.2% (active)
N#Cc1c(N)n(CCOC(=O)c2ccc(Cl)cc2)c2nc3ccccc3nc12 | 14.9%
CC1Cc2ccccc2N1C(=O)CSc1nc2ccccc2o1 (stereo not drawn) | 28.2%
COc1ccccc1NC(=O)CN1CCN(S(=O)(=O)c2ccc(Br)cc2)CC1 | -0.8%
OC(CN1C2=NCCCN2c2ccccc21)c1ccc(Br)cc1 (stereo not drawn) | 17.7%
N#CC1=C(SCc2ccc(C#N)cc2)N=C(N)C(c2nc(-c3ccccc3)cs2)C12CCCCC2 (stereo not drawn) | 98.6% (active)
O=c1[nH]c(CSc2ncc(-c3ccc(F)cc3)n2Cc2ccco2)nc2ccccc12 | 21.2%
CCN(CC)C(=O)CSc1nc2ccccc2n1CC(=O)N1CCN(c2ccccc2OC)CC1 | 51.4% (active)
CC(C)CNC(=S)NNC(=O)c1ccccc1OC(F)F | 3.6%
CSCCC(NC(=O)COc1ccccc1)C(=O)OCC(=O)c1cc2ccccc2o1 (stereo not drawn) | 43.3%
Cn1c(=O)c2c(nc(N3CCCCCC3)n2CC(O)COc2ccc(Cl)cc2)n(C)c1=O (stereo not drawn) | 20%
CCN(CC(=O)NCc1cccs1)c1nnnn1-c1ccccc1 | -1.7%

SMILES | inhibition
C=CCN1C(=O)C(O)(CC(=O)c2ccc(Cl)cc2)c2ccccc21 (stereo not drawn) | 67.9% (active)
O=C(NCc1ccco1)C1CCCN(S(=O)(=O)c2cnc[nH]2)C1 (stereo not drawn) | 27.3%
O=C(C(c1ccccc1)c1ccccc1)N1CCN(CC(O)COc2ccccc2)CC1 (stereo not drawn) | 65.6% (active)
CCCCOC(=O)Nc1sc2nc(C)cc(C)c2c1-n1cccc1 | 37.4%
Cc1ccc(OCC(=O)Nc2ccc(-c3nnc(-c4ccco4)o3)cc2)cc1 | 66.3% (active)
CCOC(=O)N1CCN(C(=O)c2n[nH]c(=O)c3ccccc23)CC1 | -4.2%
CCOC(=O)c1c(NC(=O)c2ccc(N3CCOCC3)c([N+](=O)[O-])c2)sc(C)c1C | 7.5%
O=c1c2c(nc3n1CCCCC3)sc1c(O)cccc12 | 70.6% (active)
CCCCCCSc1nsc(N)n1 | 1.5%
c1cnn(-c2cc(N3CCOCC3)ncn2)c1 | -3.4%
COc1ccccc1Oc1ccc(S(=O)(=O)Nc2cccnc2)cc1 | 84.9% (active)
CCCCn1c(CCCNC(=O)CC)nc2ccccc21 | -16.5%
Cc1ccc(C2(C(F)(F)F)N=C3Sc4cc(C)cc(C)c4N3C(=O)N2)cc1 (stereo not drawn) | 65.5% (active)
COc1cc(C(=S)N2CCOCC2)cc(OC)c1OC(=O)c1cc([N+](=O)[O-])cc([N+](=O)[O-])c1 | -5%
CCCCN(CC)C(=O)CN(C)S(=O)(=O)c1cccc2nsnc12 | 16.6%
CC1(N2CCOCC2)CC2(O)C(=[N+]1[O-])CCc1nonc12 (stereo not drawn) | 31.8%
O=C(NCCN=C1NS(=O)(=O)c2ccccc21)c1ccc(S(=O)(=O)N2CCOCC2)cc1 | 46.2%
C[C@@H](Nc1nc(-c2ccccc2)nc2c1oc1ccccc12)C(=O)O | 11.2%
CNC(=S)NNC(=O)c1sccc1OCc1ccccc1 | 12.2%
CC1(C)CC(=O)c2sc(N)nc2C1 | 12.9%
CC1(C)Cc2nc3sc4c(SCC(=O)NC(c5ccccc5)c5ccccc5)ncnc4c3cc2CO1 | 20.2%
Cc1cc(N2CCCC2)n2nc(C)c(-c3ccccc3)c2n1 | -22.5%
O=C(OC(C(=O)NC1CCCC1)c1ccc(F)cc1)c1ccno1 (stereo not drawn) | 13.9%
COCCNc1nc(-n2nc(C)cc2C)nc2sc3c(c12)CCCC3 | 16.5%
CCC(C)n1c(-c2cc(OC)c(OC)c(OC)c2)nc2nc3ccccc3nc21 (stereo not drawn) | 95.3% (active)

SMILES | inhibition
CN(C(=O)C1CCOC1)c1nnc(-c2cccnc2)s1 (stereo not drawn) | 0.8%
Cc1ccc(N2CCN(S(=O)(=O)N(C)C)CC2)cc1Cl | 11%
CNC(=O)C1CC(=O)N(Cc2ccc3c(c2)OCO3)C(=Nc2ccc(F)cc2)S1 (stereo not drawn) | 24.5%
CCOc1ccc(NC(=O)CCC(=O)n2nc(C)cc2C)cc1 | 5.6%
Cc1cccc(C)c1NC(=O)CCS(=O)(=O)c1cccc2nsnc12 | -1%
CN(CCc1ccccn1)S(=O)(=O)c1ccc2c3c(cccc13)C(=O)N2 | 70.5% (active)
COC(=O)CSc1nc(C2CC2)nc2ccccc12 | 48%
Cc1cc(N)n2nc(-c3ccc(C(C)(C)C)cc3)cc2n1 | 38.3%
Cn1c(SCC(=O)NC2CCCCC2)nnc1-c1cc2ccccc2o1 | 9.1%
CCc1c(C)n([O-])c2c([n+]1=O)CCCCC2 | -11.5%
CC(O)CN(Cc1ccc(Cl)cc1)CC(C)O (stereo not drawn) | -2.8%
CCNc1nc(N)nc(Oc2ccc(OCC)nn2)n1 | -26.3%
CC1CN(c2cc(=O)n(Cc3ccc(F)cc3)c(=O)[nH]2)CC(C)O1 (stereo not drawn) | -11%
Cc1cccc(N2C(=O)c3cccnc3C2=O)c1 | 3.1%
O=c1c2c(nc3nc[nH]n13)CCC2 | -10.5%
Cc1noc(C)c1C(=O)NC(C)c1ccc2c(c1)OCO2 (stereo not drawn) | 32.6%
O=C1N=C2SCCN2/C1=C\c1c(Cl)cccc1Cl | 8.7%
Cn1c(=N)n(CC(O)c2ccccc2)c2ccccc21 (stereo not drawn) | -27.2%
O=C1CSC2=NCN(c3ccccc3)CN12 | 26.1%
CCCCN(CCCC)C(=O)CCS(=O)(=O)c1ccc2c(c1)n(C)c(=O)c(=O)n2C | 14.4%
CC1(C)CC(O)C(CCC(O)c2ccccc2)C(C)(C)N1 (stereo not drawn) | -1.7%
CC12COC3(C(=O)Nc4ccc(Cl)cn4)CC1CCC32C (stereo not drawn) | 11.1%
COc1ccc(CNC(=O)c2c(C)cc(=O)oc2C)cc1OC | 32.7%
